Inconclusive results are not listed. Entries that show only a call come without a potency. A number with no mark means an inactive call. Calls of active or inactive are those of the source. Calls follow the shape of the dose curve; as a rule, active = well fitted cell-killing curve with a large enough effect; inconclusive = small, poorly fitted or top-dose-only effect, or effect the other way; inactive = flat fitted curve, though single readings scatter.
Tests used:
Tov-21-G = test: Primary qHTS to identify gynecologic anti-cancer compounds using libraries of approved drugs and bioactive compounds (AID 1345084); details: Gynecologic cancer cell panel viability, ATPlite luminescence, 48 h; series mostly up to 57.5 µM; also: nearly all actives have a fitted effect of over 55% in size
How it was run: (§1)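 In this quantitative HTS, cell killing is estimated from loss of ATP-dependent luciferase light. Cells see five compound concentrations over a 48 h exposure.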

Tov112D = test: as above; details: Gynecologic cancer cell panel viability, ATPlite luminescence, 48 h; series mostly up to 57.5 µM
How it was run: as §1
Potency is read from the fitted curve at half-maximal effect.

## CC1OC(=O)C[C@@H]2C(C(=O)O)=CO[C@@H](O[C@H]3O[C@H](CO)[C@@H](O)[C@H](O)[C@H]3O)[C@H]12 (some centres undefined)
Tov-21-G
  Potency: inactive
Tov112D
  Potency: inactive

## Cc1nc(Nc2cnn(C3CCNCC3)c2)nc2c1N(C)C(=O)c1cc3ccccc3cc1N2C
Tov-21-G
  Potency: inactive
Tov112D
  Potency: inactive

## CC(=O)OC1C(O)CC2(C)C(CCC3(C)C2CC=C2C4C5(CCC(CO[C@@H]6O[C@H](CO)[C@@H](O)[C@H](O)[C@H]6O)(OC5=O)C4(C)O)C(O)CC23C)C1(C)C (some centres undefined)
Tov-21-G
  Potency: inactive
Tov112D
  Potency: inactive

## CCN(CCNC(=O)Nc1ccccc1Br)c1cccc(C)c1
Tov-21-G
  Potency: inactive
Tov112D
  Potency: inactive

## CCCc1cc(C)[nH]c(=O)c1CNC(=O)c1cc(-c2ccc(N3CCN(C(C)C)CC3)nc2)cc2c1cnn2C(C)C
Tov-21-G
  Potency: inactive
Tov112D
  Potency: inactive

## CC1=C(c2ccc(NC(=O)c3c(F)cccc3F)cc2)CN(c2nccs2)CC1
Tov-21-G
  Potency: inactive
Tov112D
  Potency: inactive

## CC(C)c1cc(-c2ccc(F)c3ccccc23)nc(N)n1
Tov-21-G
  Potency: inactive
Tov112D
  Potency: inactive

## C/C(=C\CO[C@@H]1O[C@H](CO[C@H]2OC[C@](O)(CO)[C@H]2O)[C@@H](O)[C@H](O)[C@H]1O)C(C)(C)O
Tov-21-G
  Potency: inactive
Tov112D
  Potency: inactive

## Fc1ccc2c(CCNCc3cccc(OCC(F)(F)C(F)F)c3)c[nH]c2c1
Tov-21-G
  Potency: inactive
Tov112D
  Potency: inactive

## CC1(C)CCC2(C(=O)OC3OC(COC4OC(CO)C(O)C(O)C4O)C(O)C(O)C3O)CCC3(C)C(=CCC4C5(C)CCC(OC6OCC(O)C(O)C6O)C(C)(C)C5CCC43C)C2C1O (centres undefined)
Tov-21-G
  activity change, negative = cytotoxicity: 0.233% [at 11.6 µM]
Tov112D
  activity change, negative = cytotoxicity: -9.09% [at 11.6 µM]

## C=CCc1ccc(OC(C)Cc2ccc(OC)c(OC)c2)c(OC)c1 (centres undefined)
Tov-21-G
  Potency: inactive
Tov112D
  Potency: inactive

## CC[C@H]1CN(c2nc(N)c(C(N)=O)nc2Cl)CCN1C1CCN(Cc2ccc(Cl)cc2)CC1
Tov-21-G
  Potency: inactive
Tov112D
  Potency: inactive

## COc1cc(C(=O)NCC2(N(C)C)CCCC2)cc(OC)c1OCc1ccccc1
Tov-21-G
  Potency: inactive
Tov112D
  Potency: inactive

## CNc1cc2[nH]c(=O)n(-c3ccc(NC(=O)NS(=O)(=O)c4ccc(Cl)s4)cc3)c(=O)c2cc1F
Tov-21-G
  Potency: inactive
Tov112D
  Potency: inactive

## O=c1cc(N2CCOCC2)nc2c3ccccc3ccn12
Tov-21-G
  Potency: inactive
Tov112D
  Potency: inactive

## CC(=O)NC(C(=O)O[C@H]1CCC(C)(C)[C@@H]2CC=C3C(=O)OCC3(O)[C@@]12C)C(C)C (some centres undefined)
Tov-21-G
  Potency: inactive
Tov112D
  Potency: inactive

## O=C(Nc1ccc(CN2CCOCC2)cc1)c1ccc(-c2cccc(Cl)c2)o1
Tov-21-G
  Potency: inactive
Tov112D
  Potency: inactive

## Nc1c(S(=O)(=O)c2ccccc2)c2nc3ccccc3nc2n1-c1ccc(F)cc1
Tov-21-G
  Potency: inactive
Tov112D
  Potency: inactive

## CCOc1cccc(NC(=O)c2ccc(N3CCCC3)c(C(F)(F)F)c2)c1
Tov-21-G
  Potency: inactive
Tov112D
  Potency: inactive

## CC(C)n1c(=O)c(C(=O)NC2CC3CCC(C2)N3C[C@@H](O)CN(C)S(C)(=O)=O)cc2ccccc21 (some centres undefined)
Tov-21-G
  Potency: inactive
Tov112D
  Potency: inactive

## Fc1ccc(-c2cncc(CN3CCN(c4cccc5c4OCCO5)CC3)c2)cc1
Tov-21-G
  Potency: inactive
Tov112D
  Potency: inactive

## Nc1ncnc2c1c(-c1ccc(Cl)cc1)nn2-c1cccc(-c2cnnn2Cc2cccc(-c3ccccc3)c2)c1
Tov-21-G
  Potency: inactive
Tov112D
  Potency: inactive

## O=C(NCCCNc1nc(Nc2cccc(CN3CCOCC3)c2)ncc1C1CC1)C1CCC1
Tov-21-G
  Potency: 15.8 µM (active)
Tov112D
  Potency: inactive

## CCOc1ccc(-n2c([C@@H](C)N(Cc3cccnc3)C(=O)Cc3ccc(OC(F)(F)F)cc3)nc3ncccc3c2=O)cc1
Tov-21-G
  Potency: inactive
Tov112D
  Potency: inactive

## O=C(Nc1ccccc1Br)NC1CCN(c2ccc(C(F)(F)F)cn2)C1 (centres undefined)
Tov-21-G
  Potency: inactive
Tov112D
  Potency: inactive

## CC(=O)OC1C(OC(=O)c2ccccc2)C2C(=C(C)CCC2(C)C)C23CCC(C)(C2)C(=O)CC13 (centres undefined)
Tov-21-G
  Potency: inactive
Tov112D
  Potency: inactive

## O=C(NCC1CCN(Cc2cccc(Cl)c2)CC1)[C@@H]1CCCN(c2ncnc3c2nc2n3CCCC2)C1
Tov-21-G
  Potency: inactive
Tov112D
  Potency: inactive

## Cc1nc(-c2cn3c(n2)-c2ccc(-c4cnn(C(C)(C)C(N)=O)c4)cc2OCC3)n(C(C)C)n1
Tov-21-G
  Potency: 11.2 µM (active)
Tov112D
  Potency: inactive

## O=C(Nc1cccnn1)N1CCN(c2nccc(-c3ccc(F)c(F)c3)n2)CC1
Tov-21-G
  Potency: inactive
Tov112D
  Potency: inactive

## CC(=O)NC[C@H]1CN(c2ccc(N3CCSCC3)c(F)c2)C(=O)O1
Tov-21-G
  Potency: inactive
Tov112D
  Potency: inactive

## CC1=C(C(=O)OC2CCCCC2)C(c2ccc([N+](=O)[O-])cc2)C2=C(CC(C)(C)CC2=O)N1 (centres undefined)
Tov-21-G
  Potency: inactive
Tov112D
  Potency: inactive

## C=C1C(=O)O[C@@H]2[C@H]3C(C)=CC(=O)C3=C(C)CC[C@@H]12
Tov-21-G
  Potency: 28.2 µM (active)
Tov112D
  Potency: inactive

From PubChem BioAssay (NCATS)
